Measurements reported in PMC5540273 (PLoS ONE, 2017).

Legend:
Conditions in all cases: concentration: 1 μM,replicates: in singlicate; n = 1
[1] = test system: T1, PCTK2
T1 construct: gene CDK17

[2] = test system: T2, PCTK3
T2 construct: gene CDK18

[3] = test system: PDGFRA
[4] = test system: PDGFRB
[5] = test system: PDPK1
[6] = test system: PFTAIRE2
[7] = test system: T3, PFTK1
T3 construct: gene CDK14

[8] = test system: PHKG1
[9] = test system: PHKG2
[10] = test system: PIK3C2B
[11] = test system: PIK3C2G
[12] = test system: PIK3CA
[13] = test system: PIK3CB
[14] = test system: PIK3CD
[15] = test system: PIK3CG
[16] = test system: T4, PIK4CB
T4 construct: gene PI4KB

[17] = test system: PIKFYVE
[18] = test system: PIM1
[19] = test system: PIM2
[20] = test system: PIM3
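Note: KINOMEscan kinase panel screen.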

Compound | %Inh [1] | %Inh [2] | %Inh [3] | %Inh [4] | %Inh [5] | %Inh [6] | %Inh [7] | %Inh [8] | %Inh [9] | %Inh [10] | %Inh [11] | %Inh [12] | %Inh [13] | %Inh [14] | %Inh [15] | %Inh [16] | %Inh [17] | %Inh [18] | %Inh [19] | %Inh [20]
C[C@@H](Oc1cc(-n2cnc3ccc(-c4ccncc4)cc32)sc1C(N)=O)c1ccccc1Cl [GSK483724] | 0% | 47% | 8% | 54% | 0% | 22% | 26% | 9% | 0% | 88% | 6% | 53% | 68% | 87% | 97.7% | 79% | 95.1% | 46% | 64% | 23%
O=C(Nc1cccc(Oc2ccc3nccn3n2)c1)Nc1cccc(C(F)(F)F)c1 | 0% | 8% | 99.8% | 100% | 0% | 0% | 1% | 14% | 0% | 12% | 0% | 0% | 0% | 5% | 18% | 0% | 0% | 0% | 10% | 0%
C[C@@H](Oc1cc(-n2cnc3cc(-c4ccncc4)ccc32)sc1C(N)=O)c1ccccc1Cl [GSK479719] | 0% | 15% | 67% | 95.1% | 40% | 17% | 18% | 0% | 16% | 0% | 0% | 0% | 0% | 0% | 0% | 0% | 27% | 0% | 0% | 0%
Cl.c1ccc(Oc2ccc(Nc3ccnc4cc(-c5ccc(CN6CCNCC6)o5)ccc34)cc2)nc1 [GW567142] | 0% | 2% | 78% | 98.5% | 0% | 25% | 11% | 0% | 0% | 0% | 0% | 0% | 0% | 0% | 10% | 0% | 0% | 0% | 0% | 2%
O=C(Nc1n[nH]c2cc(-c3ccco3)ccc12)C1CC1 [SB-737447] | 31% | 28% | 30% | 59% | 0% | 0% | 1% | 0% | 3% | 6% | 17% | 0% | 0% | 0% | 0% | 18% | 1% | 6% | 0% | 22%
O=C(NCC1CC1)c1ccc(-c2cc(C(=O)NC3CC3)ccc2F)cc1 [GW810445] | 0% | 0% | 0% | 0% | 0% | 0% | 0% | 0% | 0% | 0% | 0% | 0% | 0% | 0% | 0% | 0% | 6% | 9% | 0% | 0%
COc1cccc(C2=C(Nc3cccc(Cl)c3)C(=O)NC2=O)c1 [SB-341556] | 0% | 6% | 0% | 17% | 0% | 8% | 0% | 0% | 0% | 0% | 0% | 1% | 0% | 0% | 0% | 10% | 0% | 9% | 0% | 0%
CCOC(=O)N1CCC(n2cnc(-c3ccc(F)cc3)c2-c2ccnc(N)n2)CC1 [SB-219952] | 9% | 32% | 14% | 23% | 7% | 25% | 17% | 0% | 0% | 56% | 69% | 15% | 0% | 16% | 64% | 59% | 37% | 9% | 0% | 1%
C[C@@H]1CCN(C(=O)N2CCCC2)C[C@@H]1N(C)c1ncnc2[nH]ccc12 | 0% | 0% | 21% | 19% | 0% | 0% | 0% | 0% | 5% | 0% | 0% | 2% | 26% | 2% | 14% | 7% | 3% | 0% | 0% | 0%
CCn1c(-c2nonc2N)nc2cncc(CNC3CCNCC3)c21.Cl [SB-747651] | 0% | 0% | 0% | 4% | 18% | 14% | 1% | 25% | 0% | 0% | 0% | 0% | 0% | 2% | 0% | 15% | 0% | 93.4% | 81% | 80%
